# The whole screen tested about 38,000 compounds, of which about 1,200 (3.2%) showed an effect of 50% or more. The median lay at about -58%. The full list was thinned out, with strong results kept by preference.
# Tested on: Plasmodium falciparum
# Test: Calibr Malaria Delayed Death Assay SOP
# Assay type: functional, organism-based
# Parameters: scale not given: in the data most compounds retested in dose-response had high values
# Settings: concentration 4.99e-06 (unit not given; other assays of the set use mol/L)
row,SMILES,Percent Effect [%]
1,Cc1cc(N2CCC(N(C)C(=O)c3ccccc3)CC2)nc(C)n1,16.92
2,Cn1c(CN2CCOCC2)cc(=O)c(O)c1CN1CCOCC1,-232.2
3,COCC(=O)N1CCC2(CCN(c3cnn(C)c3)C2=O)C1 (stereo not given),-59.68
4,CC(C)N1CCCC(C(=O)NCCc2csc(-c3ccncc3)n2)C1 (stereo not given),-80.76
5,O=C(COc1coc(CN2CCCCC2)cc1=O)Nc1cccc(Cl)c1,-36.85
6,COCCN1C[C@@H]2[C@@H](OC)CCN(Cc3ccco3)[C@@H]2C1.O=C(O)C(F)(F)F.O=C(O)C(F)(F)F,-1.66
7,CSCc1noc(CN2CCCCC2CCc2ccc(O)cc2)n1 (stereo not given),-58.4
8,CN(C)c1no[n+]([O-])c1-c1ccccc1,-137.1
9,CCn1cc(NS(=O)(=O)c2ccc(Br)s2)c(C(=O)NCC(C)C)n1,-19.45
10,CCC1=NN2C(=N)/C(=C\c3cccn3-c3ccc(Cl)cc3)C(=O)N=C2S1,17.01
11,O=c1oc2ccccc2n1CCCN1CCCC1c1ccc(O)cc1 (stereo not given),52.75
12,CS(=O)(=O)N1CCC2(CCN(C(=O)c3cccnc3)CC2)C1.O=C(O)C(F)(F)F,-35.24
13,CC(C)C(C)NC(=O)Nc1cccc2c1CCN(S(C)(=O)=O)C2 (stereo not given),-62.13
14,Fc1ccc(CN2CCCC3(COCCN(Cc4c[nH]nn4)C3)C2)cc1.O=C(O)C(F)(F)F.O=C(O)C(F)(F)F (stereo not given),61.69
15,NC(=O)C1CCN(c2ccc(C(=O)N3CCc4ccccc43)cn2)C1 (stereo not given),-37.49
16,Cc1cccc(C(C(=O)N2CC(Oc3ccccc3F)C2)N(C)C)c1 (stereo not given),-1.988
17,COc1cc2c(cc1CN1C[C@@H](CN3CCOCC3)[C@@H](CO)C1)CCC2,19.43
18,Cc1noc(C)c1C(=O)N1CCSc2ccc(Cl)cc21,-64.97
19,CC(C)c1n[nH]c(C(=O)Nc2ccncc2)c1Br,-170.8
20,CN(C)c1ncccc1CNCc1ccc(N2CCOCC2)cc1,-64.22
21,NS(=O)(=O)NCc1cc(-c2ccc(C(F)(F)F)cc2)n[nH]1,-60.23
22,c1ccc(OCCNC2CCN(c3ncccn3)CC2)cc1,-18.18
23,CN(Cc1cccnc1)CC1CC12CCN(c1nncs1)CC2.O=C(O)C(F)(F)F.O=C(O)C(F)(F)F.O=C(O)C(F)(F)F (stereo not given),-14.98
24,O=C(C1CC(=O)N(c2n[nH]c3cc(Br)ccc23)C1)N1CCSCC1 (stereo not given),-122.2
25,COc1ccc(C)cc1CC(=O)N1CC[C@@]2(CCCO2)[C@@H](O)C1,-95.97

row,SMILES,Percent Effect [%]
1,CC(C)NCc1cccnc1N1CCN(c2ccccn2)CC1,3.171
2,CN(C)CCN1C[C@@H]2CN(S(=O)(=O)c3ccccc3)C[C@@H]2C1=O.O=C(O)C(F)(F)F,-103
3,CCc1ccc(OCCn2cccn2)cc1,-75.63
4,COc1ccc(OCCN(C)c2cc(C)nc(N)n2)cc1,62.66
5,CC(C)Cc1ncc2c(n1)CN(c1cc(NC3CC3)nc(N)n1)C2,-26.11
6,Cc1cc(C)nc(N2CCC(c3cncc(-n4ccnc4)n3)CC2)n1,-62.28
7,Cc1cccc(COC2COC3(CCN(S(C)(=O)=O)CC3)C2)n1.O=C(O)C(F)(F)F (stereo not given),-59.75
8,CCc1cnc(N)nc1NCCCn1nc(C)nc1C,-48.25
9,Cc1cc(N2CCC(c3ncc[nH]3)CC2)c2ccccc2n1,61.5
10,O=C1CCCN1c1cccc(CNCc2cc(F)ccc2F)c1,-68.04
11,COc1cc(C)ccc1OCCN1CC[C@@]2(O)CCNC[C@H]2C1,-90.26
12,Cc1cc(N2CCC3(CCCN(C4CCOCC4)C3=O)C2)ccn1 (stereo not given),-85.7
13,O=C(O)Cn1nc(C2CC2)c2c(-c3ccco3)ccnc21,-116
14,NC(=O)NCCC(=O)NCc1cccnc1N1CCc2ccccc2C1,-76.53
15,Cc1nc2c(c(N3CCC(CN4CCCC4=O)CC3)n1)CCNCC2,-95.59
16,Cc1noc(C)c1CNc1c(N2CCCC2)cccc1N1CCCC1,-39.5
17,CC(C)c1nc(CNC2CCCN(c3cccnn3)C2)no1 (stereo not given),-23.44
18,CCO[C@H]1CC[C@H]2[C@H]1OCCN2C(=O)CC1=CCCCC1,-84.2
19,CCCN(CCC)c1ncc(S(=O)(=O)c2ccc(C)cc2)c(N)n1,12.69
20,O=C(O)C(F)(F)F.O=C(O)C(F)(F)F.c1cncc(OC[C@]23COC[C@H]2CN(C2CCOCC2)C3)c1,-14.64
21,O=C1CCCN1Cc1nnc2n1CCCN(C(=O)c1ccco1)C2,-1.82
22,CCc1n[nH]c(C2CN(C(=O)COCC(F)(F)F)CCO2)n1 (stereo not given),-109.1
23,CCC(CNC(=O)c1cc(OC)ccc1Br)N1CCc2ccccc2C1 (stereo not given),0.2059
24,COc1ccc(Cn2cc(C(=O)N(C)Cc3ccn[nH]3)nn2)cc1,-12.45
25,CCc1nc(C(=O)N2CCOCC2)nn1-c1ccccc1Cl,-27.32
